Measurements: PubChem BioAssay AID624040 (The Scripps Research Institute Molecular Screening Center, 2012)
Among all 360,000 compounds or so, about 2,100 (0.58%) were called active. The sample holds actives, similar compounds and a random draw of the others, so the mix is not that of the screen.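 The calls were made as follows: active = inhibition above a per-plate cutoff, the mean of that plate's test compounds plus 3 SD (cut at about 27% in these data); inactive = the rest.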

Each compound was assayed against Muscarinic acetylcholine receptor M5 (Homo sapiens) (UniProt P08912) (assay: CHRM5 blockers of acetylcholine calcium response – CHO cells, Fluo-8 calcium fluorescence, primary screen (AID 624040;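 also: 0% = acetylcholine EC80 with DMSO and 100% = DMSO without agonist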)). Conditions: CHO-hM5 cells, ACh EC80, at 3 µM, hits give high values.
Chain of Muscarinic acetylcholine receptor M5 (Homo sapiens) (P08912 whole entry, looked up): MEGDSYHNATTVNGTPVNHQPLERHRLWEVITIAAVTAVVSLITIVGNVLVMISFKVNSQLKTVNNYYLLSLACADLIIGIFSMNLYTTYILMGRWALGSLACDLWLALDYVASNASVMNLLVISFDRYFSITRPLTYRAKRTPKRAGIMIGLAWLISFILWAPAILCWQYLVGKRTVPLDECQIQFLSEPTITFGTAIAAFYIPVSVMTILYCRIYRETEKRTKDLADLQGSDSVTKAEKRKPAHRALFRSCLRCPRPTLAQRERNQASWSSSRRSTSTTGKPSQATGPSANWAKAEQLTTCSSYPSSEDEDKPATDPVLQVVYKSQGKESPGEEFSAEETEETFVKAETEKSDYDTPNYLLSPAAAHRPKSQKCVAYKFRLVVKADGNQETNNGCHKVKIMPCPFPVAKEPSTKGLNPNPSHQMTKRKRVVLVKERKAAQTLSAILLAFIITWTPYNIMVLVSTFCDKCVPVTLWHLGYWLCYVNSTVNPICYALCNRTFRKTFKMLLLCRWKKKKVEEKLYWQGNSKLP
In the case of Cc1ccc(-c2cnc(C(O)c3cccc(C)c3C)[nH]2)cc1 (configuration not stated), the inhibition is reported as -3.72% (inactive).
COCCn1c(C)cc(C(=O)CSc2nc3ccccc3c(=O)n2C(C)COC)c1C (configuration not stated) was tested, and the inhibition was 9.46% (inactive).
With CCCn1nc(NC(=O)C(C)C)c2cc3cc(OC)ccc3nc21 the inhibition was 14.6% (inactive).
For O=C1CS(=O)CN1c1ccc(Oc2ccccc2)cc1 (configuration not stated), the inhibition was -0.11% (inactive).
CC(C)(C)c1cc2cccnc2n1Cc1cccc(F)c1 was tested, and the inhibition was -7.37% (inactive).
CCOc1ccc(CN2CCNC(=O)C2CC(=O)NCCCC2CCCC2)cc1 (configuration not stated) was tested, and the inhibition was 9.04% (inactive).
With O=C(CCc1ccc(S(=O)(=O)N2CCOCC2)cc1)NN=C1CCCCCCC1 the inhibition was -2.08% (inactive).
COc1cccc(OCC(=O)NCCS(=O)(=O)N2CCN(c3ccccc3)CC2)c1 was tested, and the inhibition was -6.65% (inactive).
CC(C)N(Cc1nc(-c2ccc3c(c2)OCO3)no1)CC1CCC(=O)N1 (configuration not stated) was tested, and the inhibition was 16% (inactive).
OC[C@@H]1CN(C2CCCC2)C[C@H](n2cnc3c(NC4CCC4)ncnc32)O1 was tested, and the inhibition was 9.41% (inactive).
In the case of OC[C@@H]1CN(Cc2ccc(-c3ccccc3)cc2)C[C@H](n2cnc3c(NC4CCCC4)ncnc32)O1, the inhibition is reported as 31.4% (active).
For OC[C@@H]1CN(Cc2ccc(F)cc2)C[C@H](n2cnc3c(NC4CCCC4)ncnc32)O1, the inhibition was 4.45% (inactive).
O=C(NNC(=S)Nc1ccccc1)c1cccc(S(=O)(=O)N2CCOCC2)c1 was tested, and the inhibition was -3.26% (inactive).
Cc1ccc(C(=O)NCC(=O)OCC(=O)NC2CCCCCCC2)cc1 was tested, and the inhibition was 7.24% (inactive).
With Cc1cccc(CSc2nc3c(c(=O)n2C)SCC3)c1 the inhibition was 36.1% (active).
COCCn1c(SCC(=O)Nc2ccc(F)cc2F)nc2c(c1=O)SCC2 was tested, and the inhibition was -2.37% (inactive).
COCCn1c(SCC(=O)Nc2ccccc2F)nc2c(c1=O)SCC2 was tested, and the inhibition was -1.26% (inactive).
In the case of CN(CCCNC(=O)CN1C(=O)CC(C)(C)S(=O)(=O)c2ccccc21)C1CCCCC1, the inhibition is reported as 3.09% (inactive).
CC1(C)C2CC=C(/C=N/NC(=O)C3CC3)C1C2 (configuration not stated) was tested, and the inhibition was -4.33% (inactive).
With COc1cc(C(=O)N2CCN(S(=O)(=O)c3ccc(C(C)C)cc3)CC2)ccc1OCC(=O)N1CCOCC1 the inhibition was -6.27% (inactive).
With C=C(C)c1cccc(C(C)(C)NC(=O)NC2CCCC2)c1 the inhibition was -4.91% (inactive).
For C=C(C)c1cccc(C(C)(C)NC(=O)NCCN(CC)CC)c1, the inhibition was 52.3% (active).
For C=C(C)c1cccc(C(C)(C)NC(=O)N2CCN(c3ncccn3)CC2)c1, the inhibition was 4.22% (inactive).
With CC(=O)N1CC(=O)N(CC(=O)Nc2ccc(Br)cc2)C1=S the inhibition was 15.7% (inactive).
Cc1ccc(S(=O)(=O)N(C)CC(=O)NCC(c2ccc(F)cc2)N2CCOCC2)cc1 (configuration not stated) was tested, and the inhibition was 4.43% (inactive).
For Cc1ccc(NC(=S)N2CCN(c3ncccn3)CC2)cc1C, the inhibition was 0.78% (inactive).
In the case of O=C(c1c(F)cccc1F)N1CCN(S(=O)(=O)c2ccc3c(c2)OCCO3)CC1, the inhibition is reported as 15.2% (inactive).
O=C(c1c(F)cccc1Cl)N1CCN(S(=O)(=O)c2ccc3c(c2)OCCCO3)CC1 was tested, and the inhibition was 32.7% (active).
In the case of O=C(c1ccc(Cl)nc1)N1CCN(S(=O)(=O)c2ccc3c(c2)OCCO3)CC1, the inhibition is reported as 8.5% (inactive).
With Nc1nonc1-n1nnc(C(=O)N/N=C/c2ccc(Cl)cc2)c1-c1ccc2c(c1)OCO2 the inhibition was 4.23% (inactive).
For Cc1ccccc1C(OCCN(C)C)C1CCCCC1 (configuration not stated), the inhibition was 98.7% (active).
Cc1ccccc1C(OCC(O)CN1CCCCC1CCO)c1ccccc1 (configuration not stated) was tested, and the inhibition was 1.17% (inactive).
For CN(C)CCOC1c2ccccc2-c2ccccc21, the inhibition was 9.21% (inactive).
With Cc1ccc(S(=O)(=O)N2CCN(C(=O)CCC(=O)NC3CCCc4ccccc43)CC2)cc1 (configuration not stated) the inhibition was 1.42% (inactive).
In the case of CCOc1ccc(C(=O)N(Cc2ccc(N(C)C)cc2)C2CCS(=O)(=O)C2)cc1 (configuration not stated), the inhibition is reported as -0.33% (inactive).
For Cc1noc(C)c1CSCC(=O)Nc1nc2ccc(Oc3ccccc3)cc2s1, the inhibition was -2.14% (inactive).
With C=CCNC(=O)c1ccccc1SCc1c(C)noc1C the inhibition was -3.18% (inactive).
With Cc1noc(C)c1CSc1nnc2ccc3ccccc3n12 the inhibition was 31.2% (active).
With CC(C)(C)c1cnnn1-c1ccc([N+](=O)[O-])cc1 the inhibition was -0.77% (inactive).
With CC1(C)C=C2[C@H]3CC[C@@H]4[C@@]5(C)CCC(=O)C(C)(C)[C@@H]5CC[C@@]4(C)[C@]3(C)CC[C@@]2(C(=O)O)CC1 the inhibition was 0.2% (inactive).
With COc1cc2c(cc1OC)C(C(=O)Nc1cc(C)c(OC)c(C)c1)CC(=O)N2 (configuration not stated) the inhibition was -6.29% (inactive).
For CC(=O)Nc1ccc(N2C(=O)CCC2=O)cc1C, the inhibition was 0.14% (inactive).
O=C(CN1CCCCC1)N1c2ccccc2Sc2ccc(C(F)(F)F)cc21 was tested, and the inhibition was 98.8% (active).
With O=C(CN1CCCCCC1)Nc1ccc(Cl)cc1F the inhibition was 7.56% (inactive).
With O=C(CN1C(=O)/C(=C\c2ccc(C(F)(F)F)cc2)Sc2ccccc21)NCc1ccco1 the inhibition was 18.4% (inactive).
For O=C(CN1CCCCCC1)N1c2ccccc2Sc2ccc(C(F)(F)F)cc21, the inhibition was 98.4% (active).
For CCC(=O)Nc1cc(C(F)(F)F)ccc1N1CCCC1, the inhibition was 4.4% (inactive).
In the case of O=C(CSc1nc2ccccc2o1)N1c2ccccc2Sc2ccc(Cl)cc21, the inhibition is reported as -5.39% (inactive).
With CCOc1ncccc1C(=O)OCC(=O)NC1CC1 the inhibition was 10.6% (inactive).
For COc1ccc(S(=O)(=O)NCCOc2ccccc2)cc1F, the inhibition was -2.02% (inactive).
In the case of Cc1ccc(S(=O)(=O)N2CCOCC2)cc1C(=O)OC1CCCCC1=O (configuration not stated), the inhibition is reported as 5.95% (inactive).
In the case of CN(C(=O)CN1CCN(c2cc(-c3ccc(OCc4ccccc4)cc3)ncn2)CC1)c1ccccc1, the inhibition is reported as 27.1% (active).
In the case of CCN(CC)CCCC(C)n1c2nc(=O)[nH]c(=O)c-2nc2cc(Cl)ccc21 (configuration not stated), the inhibition is reported as 41.2% (active).
Cc1ccc(S(=O)(=O)N2CCC(C(=O)N3CCCCCCC3)CC2)cc1 was tested, and the inhibition was 1.57% (inactive).
For CCN1CCN(C(=O)Cn2nc(C)n3c(cc4c(OC)cccc43)c2=O)CC1, the inhibition was 2.41% (inactive).
For O=C(O)C(c1ccccc1)C1(O)CCCCC1 (configuration not stated), the inhibition was -13.2% (inactive).
CCN(CC)c1ccc(NC(=O)CN2CCN(c3ccccn3)CC2)cc1 was tested, and the inhibition was 1.09% (inactive).
